High-throughput results: PubChem, Pan Lab, Icahn School of Medicine at Mount Sinai
RBX1-CUL1 inh: blocks human RBX1-Cullin-1 di-ubiquitin formation; inhibition, % at 10 µM; 140,000 compounds, 0.6% hits; P62877+Q13616; AID 1347404; in vitro K48 di-Ub FRET, acceptor:donor ratio, 45 min; in the data active means inhibition above about 25%
* hit, by the source's call. The sample as a whole holds a higher share of hits than the screen did.

SMILES | RBX1-CUL1 inh
C=CCN1C(=O)NC(=O)/C(=C/c2ccccc2OCc2ccc(Cl)cc2Cl)C1=O | -5
COC(F)(C(=O)Nc1nc(-c2ccc(C)cc2)cs1)C(F)(F)F (stereo not given) | 12
CC1=NN(c2ccc(F)cc2)C(=O)/C1=C/c1ccc2c(c1)n(C)c(=O)n2C | 0
O=C(/C=C/c1ccc(Cl)cc1)N1CCC2(CC1)CC2C(=O)N1CCN(C2CCCCC2)CC1 (stereo not given) | 1
O=C(O)c1cc(Nc2c([N+](=O)[O-])cc3c4c(cccc24)C(=O)OC3=O)ccc1O | 27*
O=C1NN(c2ccccc2)C(=O)/C1=C/c1cc(Cl)cc(Cl)c1OCCCOc1ccc(Cl)cc1 | 11
COc1ccc(C(=O)CSc2nc(-c3ccccc3)c(-c3ccccc3)[nH]2)cc1 | 4
CCSc1cnn(-c2ccccc2)c(=O)c1SCC | 15
O=C1NC(=S)N(c2ccc(Br)cc2)C(=O)/C1=C/c1ccc(F)cc1 | 0
Cc1ccc(/C=C2/C(=O)NN(c3cccc(C(F)(F)F)c3)C2=O)o1 | 9
COc1cc(/C=C2\C(=O)NN(c3ccccc3)C2=O)cc(Cl)c1OCCOc1ccc(Cl)c(C)c1 | 12
COc1cc(/C=C2\SC(=S)N(c3cccc(C(F)(F)F)c3)C2=O)ccc1OCC(=O)O | -2
CCc1nn(-c2cc(Oc3cccc(C)c3)nc(C)n2)c(N)c1C#N | -5
O=C(O)c1ccc(-c2ccc(/C=c3/sc4n(c3=O)C(c3ccc(F)cc3)C3=C(N=4)c4ccccc4CC3)o2)cc1Cl (stereo not given) | 58*
O=C1OC2(CCCC2)OC(=O)C1=Cc1ccc(Nc2ccc(F)cc2)o1 | 7
COc1c(I)cc(I)cc1/C=C1\C(=O)NN(c2ccc(Cl)c(Cl)c2)C1=O | 89*
CCC(=O)NC1(C(=O)NC(C(Oc2ccc(Cl)cc2)n2cncn2)C(C)(C)C)CCCC1 (stereo not given) | -3
Cc1ccc(CNC2CCCc3nc(-c4ccccc4)ncc32)o1 (stereo not given) | 5
CCOc1cc(/C=C2\C(=O)NC(=O)N(c3ccc(C45CC6CC(CC(C6)C4)C5)cc3)C2=O)c(Br)cc1O | 91*
O=C1NN(c2ccc(Cl)c(Cl)c2)C(=O)/C1=C/c1ccc(Br)cc1 | 57*
Cc1ccccc1-c1cnc(-c2ccncc2)nc1C1CCCN(C(=O)/C=C/c2ccc(F)cc2)C1 (stereo not given) | -2
O=C(O)C#Cc1ccc(Br)cc1 | 2
Cc1[nH][nH]c(=O)c1C(c1ccccc1I)c1c(C)[nH][nH]c1=O | -5
Cc1ccc(OCCCOc2cccc(/C=C3\C(=O)NN(c4ccccc4)C3=O)c2)cc1 | 25*
O=C1N=c2ccc([N+](=O)[O-])cc2=C1N=Nc1c(O)[nH]c2ccc([N+](=O)[O-])cc12 | 45*
SMILES | RBX1-CUL1 inh
CCOC(=O)C1=C(C)N=c2s/c(=C\c3cc(Br)c(O)c(OC)c3)c(=O)n2C1c1ccc(OC)cc1 (stereo not given) | 53*
O=C(N/N=C/c1ccc(-c2ccc([N+](=O)[O-])cc2)o1)c1ccc(COc2ccc3c(c2)CCC3)cc1 | 3
O=C(c1ccc(=O)[nH]n1)N1CCc2onc(-c3cccc4ccccc34)c2C1 | 0
COC(=O)c1ccc2c(c1)C1C=CCC1C(c1ccc([N+](=O)[O-])cc1)N2 (stereo not given) | 2
CCOc1cc(/C=C2\C(=O)NN(c3ccccc3)C2=O)ccc1OCc1c(F)cccc1Cl | -7
CCC(C)c1ccccc1NS(C)(=O)=O (stereo not given) | 10
CCCn1c(-c2ccc3ccccc3c2)csc1=Nc1cccc(C(F)(F)F)c1 | 5
Cc1cc(/C=C2\C(=O)N(C)C(=S)N(c3ccccc3)C2=O)c(C)n1-c1cccc(C(=O)O)c1 | 28*
C=CCN1C(=O)NC(=O)/C(=C\c2ccc(-c3cc(Cl)ccc3Cl)o2)C1=O | 97*
CCOc1cc(/C=C2\SC(=S)N(c3ccc(OC)cc3)C2=O)ccc1OCC(=O)O | 57*
CCn1c(=NC(=O)c2ccccc2)sc2c1c1ccccc1n2C(C)=O | -10
O=C1C(=Cc2ccc(N3CCCCCC3)o2)C(=O)c2ccccc21 | 4
COc1ccc(C2CC=CC(OC)C2(C#N)C#N)cc1 (stereo not given) | -2
O=S(=O)(Nc1ccc(O)c(Sc2ncn[nH]2)c1)c1ccccc1 | 0
COc1cc(N2CCCC2)c(OC)cc1/C=C1\SC(=O)N(Cc2ccc(C)cc2)C1=O | -13
COc1ccc(-c2occ(C(=O)O)c2C(=O)O)cc1 | 47*
COc1ccc(-c2cc(-c3ccc(C)cc3)nc3sc(C(=O)Nc4ccc(Oc5ccccc5)cc4)c(N)c23)cc1 | -5
CN(C)CCCN1C(=O)c2cccc3cccc1c23 | -5
COc1cc(/C=C2\C(=O)NN(c3ccccc3)C2=O)ccc1OCc1ccccc1 | 14
CC(=O)Oc1ccc2occ(C(=O)c3ccccc3)c2c1 | -10
Nc1ccc2cccc(C(=O)O)c2n1 | 70*
Cc1cc(C)nc(CCNC(=O)C2CCC(=O)N(CCCc3ccccc3)C2)n1 (stereo not given) | 7
CC(=O)N1c2ccccc2C(=O)C1C (stereo not given) | -3
N#Cc1ccc(/C=C2/SC(=Nc3ccccc3)N(Cc3ccc(C(=O)O)cc3)C2=O)cc1 | -2
N#CC1=C(c2ccco2)C2CCCCC2=NC1=S (stereo not given) | 1
SMILES | RBX1-CUL1 inh
CCS(=O)(=O)N(C)c1ccc(C(=O)NC2CCCCCC2)cc1 | 5
O=C(CN1C(=O)S/C(=C\c2cc(Cl)cc(Br)c2O)C1=O)Nc1ccccc1F | 26*
O=C(Cc1ccsc1)N1CCC(Cn2cc(CCO)nn2)CC1 | -1
CC(=O)Nc1ccc2nc(CN3CC[C@@H](N4CCC(O)CC4)[C@H](O)C3)ccc2c1 | 2
CCSc1nnc(NC(=O)C(C(F)(F)F)C(F)(F)F)s1 | 32*
Fc1ccc(-c2n[nH]c(=S)n2-c2ccccc2)cc1 | 36*
CC(=O)OC1CC(Br)C(Br)CC1OC(C)=O (stereo not given) | -5
COc1cccc(/C=N/NC(=O)CSc2nnc(CNc3ccccc3)n2-c2ccccc2)c1 | -8
C=CCC(O)(CC=C)CNC(=O)C1CCC(=O)N(Cc2ccccc2OC)C1 (stereo not given) | -10
CCOc1cc(C(c2c(C)[nH][nH]c2=O)c2c(C)[nH][nH]c2=O)cc(I)c1O | -2
CN1C(=O)[C@H]2C=CO[C@H]2[C@@H]2c3cccc4c3[C@H](C[C@H]21)CN4C(=O)c1ccccc1 | 9
CC(c1ccccc1)c1cc(C(=O)NCCc2cccs2)on1 (stereo not given) | 2
c1ccc2c(c1)ccc1nsnc12 | -2
O=C(O)COc1ccc(/C=C2/SC(=O)N(Cc3ccc(F)cc3)C2=O)cc1Br | 5
COc1cccc(/C=C2\N=C(SC)SC2=O)c1OCc1ccccc1 | -3
CCC(C)NC(=O)C1C2CCC(O2)C1C(=O)O (stereo not given) | -5
Cc1ccc(N2NC(=O)/C(=C/c3ccc(-c4ccc(S(=O)(=O)Nc5nccs5)cc4)o3)C2=O)cc1C | 85*
O=C(/C=C/c1ccco1)CCN1CCCCC1 | 16
COc1cccc(/C=C/C(=O)c2ccccc2)c1 | 0
CN(C)c1ccc(/C=C2/SC(N3CCOCC3)=NC2=O)cc1Br | 9
CC1=CC(=O)C=CC1=NC(=NS(=O)(=O)c1ccc(Br)cc1)c1ccccc1 | -5
COc1ccc(C2C3=C(N=c4s/c(=C/c5ccc(C(=O)O)cc5)c(=O)n42)c2ccccc2CC3)cc1 (stereo not given) | 76*
CC(=O)OC1CC[C@](C)(C2CC[C@]3(C)C(C(C)CCCC(C)C)CCC3C2C(=O)O)C(=O)C1 (stereo not given in full) | -1
CC(C)Oc1ccc(CC2=NC(=S)NC2=O)cc1 | 4
O=C(Nc1ccc(Cl)cc1)C1CCN(C(=O)c2cccc(F)c2)CC1 | 2
CC1=NN(c2nc(-c3ccc(Br)cc3)cs2)C(=O)C1N=Nc1cccc(O)c1 (stereo not given) | -1
CCOC(=O)c1c(-c2ccccc2)cc(-c2ccccc2)sc1=O | 5
